# What was measured:
# Assay in all cases: DAPPL (digital affinity profiling via proximity ligation, sequencing); 10 mM Tris-HCl pH 7.5, 50 mM NaCl, 1 mM DTT, 4% glycerol, room temperature, 30 min; GST-TFs on glutathione beads, 16-mer random dsDNA library, 0.1% formaldehyde crosslink after washing; high values mean tight binding
# FLI1 = target: T1, FLI1 (Homo sapiens, UniProt Q01543 1-452); settings: protein: recombinant; tags: N-terminal GST; dsDNA, one strand shown
# T1 sequence: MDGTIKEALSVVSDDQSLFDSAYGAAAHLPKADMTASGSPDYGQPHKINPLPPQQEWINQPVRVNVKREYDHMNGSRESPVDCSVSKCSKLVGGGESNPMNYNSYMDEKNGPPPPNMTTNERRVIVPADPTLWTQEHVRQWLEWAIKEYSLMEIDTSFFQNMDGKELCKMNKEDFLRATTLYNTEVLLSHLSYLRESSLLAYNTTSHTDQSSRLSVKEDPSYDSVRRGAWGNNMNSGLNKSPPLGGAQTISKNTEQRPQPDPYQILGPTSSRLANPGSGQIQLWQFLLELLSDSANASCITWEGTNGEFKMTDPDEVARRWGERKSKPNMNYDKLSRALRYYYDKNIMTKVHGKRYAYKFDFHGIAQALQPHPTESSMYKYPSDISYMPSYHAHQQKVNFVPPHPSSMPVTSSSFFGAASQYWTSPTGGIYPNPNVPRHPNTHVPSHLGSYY
# Summary of the method: (§1)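 Sequencing on an Illumina NextSeq500 followed washing, crosslinking with 0.1% formaldehyde, proximity ligation (BsaI/T4 ligase, 1 h, 37 °C) and PCR amplification of pools that had been incubated for 30 min at room temperature with 200 nmole of a random double-stranded 16-mer DNA library in Tris/NaCl/DTT/glycerol buffer. Each pool held DNA-barcoded human transcription factors, expressed in yeast as GST fusions and captured on glutathione beads, plus a tag-only sample. Binding signal is a hexamer's read frequency for a factor divided by its frequency in the tag-only sample.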
# ELK1 = target: T2, ELK1 (Homo sapiens, UniProt P19419 1-428); settings: protein: recombinant; tags: N-terminal GST; dsDNA, one strand shown
# T2 sequence: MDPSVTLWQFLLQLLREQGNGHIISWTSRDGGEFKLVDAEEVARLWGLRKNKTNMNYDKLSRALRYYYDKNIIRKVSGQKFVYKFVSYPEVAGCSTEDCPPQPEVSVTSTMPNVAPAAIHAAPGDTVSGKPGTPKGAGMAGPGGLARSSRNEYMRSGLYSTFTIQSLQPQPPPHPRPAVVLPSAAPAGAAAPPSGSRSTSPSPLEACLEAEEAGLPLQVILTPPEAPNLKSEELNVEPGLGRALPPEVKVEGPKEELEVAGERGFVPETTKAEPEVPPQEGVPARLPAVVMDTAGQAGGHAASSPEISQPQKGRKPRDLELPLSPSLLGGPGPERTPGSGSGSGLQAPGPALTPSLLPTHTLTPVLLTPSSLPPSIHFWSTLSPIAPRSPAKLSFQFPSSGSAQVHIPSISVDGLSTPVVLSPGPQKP
# Summary of the method: as §1
# GABPA = target: T3, GABPA (Homo sapiens, UniProt Q06546 1-454); settings: protein: recombinant; tags: N-terminal GST; dsDNA, one strand shown
# T3 sequence: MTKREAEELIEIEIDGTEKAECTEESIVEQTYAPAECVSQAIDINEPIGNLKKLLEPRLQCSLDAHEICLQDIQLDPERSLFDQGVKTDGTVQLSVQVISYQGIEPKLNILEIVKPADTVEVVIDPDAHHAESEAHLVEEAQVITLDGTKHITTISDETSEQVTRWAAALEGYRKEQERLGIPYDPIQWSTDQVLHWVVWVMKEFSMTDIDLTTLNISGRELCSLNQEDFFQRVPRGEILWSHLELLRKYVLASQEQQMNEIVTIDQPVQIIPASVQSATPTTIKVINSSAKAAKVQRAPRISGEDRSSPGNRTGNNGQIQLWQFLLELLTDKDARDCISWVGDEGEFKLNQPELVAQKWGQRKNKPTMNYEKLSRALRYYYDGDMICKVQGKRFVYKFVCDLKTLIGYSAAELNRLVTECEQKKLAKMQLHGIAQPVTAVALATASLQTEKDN
# Summary of the method: as §1
# ERG = target: T4, ERG (Homo sapiens, UniProt P11308 1-479); settings: protein: recombinant; tags: N-terminal GST; dsDNA, one strand shown
# T4 sequence: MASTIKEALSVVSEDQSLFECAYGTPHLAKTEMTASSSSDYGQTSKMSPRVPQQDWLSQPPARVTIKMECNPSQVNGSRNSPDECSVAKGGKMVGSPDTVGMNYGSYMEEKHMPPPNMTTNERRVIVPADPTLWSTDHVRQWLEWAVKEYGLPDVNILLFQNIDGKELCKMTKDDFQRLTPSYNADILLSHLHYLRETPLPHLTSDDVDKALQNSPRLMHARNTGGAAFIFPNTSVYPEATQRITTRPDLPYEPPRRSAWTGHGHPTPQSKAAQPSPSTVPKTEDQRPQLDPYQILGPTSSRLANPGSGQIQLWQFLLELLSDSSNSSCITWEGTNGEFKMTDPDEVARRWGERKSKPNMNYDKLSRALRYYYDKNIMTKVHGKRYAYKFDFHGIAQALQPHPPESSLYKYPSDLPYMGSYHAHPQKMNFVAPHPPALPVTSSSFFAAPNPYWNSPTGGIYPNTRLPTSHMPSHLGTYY
# Summary of the method: as §1
# ELF1 = ELF1 (Homo sapiens, UniProt P32519 1-619); settings: protein: recombinant; tags: N-terminal GST; dsDNA, one strand shown
# ELF1, sequence (P32519 whole entry): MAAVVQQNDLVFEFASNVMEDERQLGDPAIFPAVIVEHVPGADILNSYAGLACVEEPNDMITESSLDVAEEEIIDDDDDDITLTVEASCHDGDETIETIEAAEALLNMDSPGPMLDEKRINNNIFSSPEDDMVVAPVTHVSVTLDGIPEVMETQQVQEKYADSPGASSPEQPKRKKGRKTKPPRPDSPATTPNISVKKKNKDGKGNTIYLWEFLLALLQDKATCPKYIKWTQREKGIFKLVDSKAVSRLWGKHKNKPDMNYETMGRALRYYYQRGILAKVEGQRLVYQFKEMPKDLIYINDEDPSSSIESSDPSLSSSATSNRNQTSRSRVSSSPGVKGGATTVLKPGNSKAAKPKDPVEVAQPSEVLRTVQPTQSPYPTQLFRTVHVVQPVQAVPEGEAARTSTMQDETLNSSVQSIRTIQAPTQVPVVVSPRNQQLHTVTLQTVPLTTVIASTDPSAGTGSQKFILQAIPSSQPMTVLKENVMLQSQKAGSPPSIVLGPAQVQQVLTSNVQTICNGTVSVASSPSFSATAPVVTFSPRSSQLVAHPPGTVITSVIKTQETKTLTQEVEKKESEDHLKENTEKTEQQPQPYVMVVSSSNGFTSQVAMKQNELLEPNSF
# Summary of the method: as §1
# EHF = target: T5, EHF (Homo sapiens, UniProt Q9NZC4 1-300); settings: protein: recombinant; tags: N-terminal GST; dsDNA, one strand shown
# T5 sequence: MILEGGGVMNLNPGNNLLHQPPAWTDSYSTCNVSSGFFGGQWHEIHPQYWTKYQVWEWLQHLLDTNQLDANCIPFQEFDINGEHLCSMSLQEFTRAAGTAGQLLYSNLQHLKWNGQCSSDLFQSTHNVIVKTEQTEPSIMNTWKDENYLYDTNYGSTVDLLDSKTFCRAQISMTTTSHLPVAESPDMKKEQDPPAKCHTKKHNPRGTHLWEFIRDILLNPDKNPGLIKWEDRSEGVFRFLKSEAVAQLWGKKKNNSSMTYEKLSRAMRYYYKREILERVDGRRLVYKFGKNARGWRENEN
# Summary of the method: as §1
# SPI1 = SPI1 (Homo sapiens, UniProt P17947 1-270); settings: protein: recombinant; tags: N-terminal GST; dsDNA, one strand shown
# Summary of the method: as §1
# SPIB = SPIB (Homo sapiens, UniProt Q01892 1-262); settings: protein: recombinant; tags: N-terminal GST; dsDNA, one strand shown
# SPIB, sequence (Q01892 whole entry): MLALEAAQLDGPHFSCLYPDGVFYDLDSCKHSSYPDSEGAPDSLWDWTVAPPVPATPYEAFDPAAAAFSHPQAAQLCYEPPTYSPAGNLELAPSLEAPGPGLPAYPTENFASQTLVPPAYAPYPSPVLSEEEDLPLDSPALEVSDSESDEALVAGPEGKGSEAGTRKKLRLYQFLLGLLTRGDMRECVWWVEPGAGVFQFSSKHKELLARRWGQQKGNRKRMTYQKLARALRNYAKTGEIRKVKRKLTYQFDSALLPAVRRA
# Summary of the method: as §1
# ELK3 = target: T6, ELK3 (Homo sapiens, UniProt P41970 1-407); settings: protein: recombinant; tags: N-terminal GST; dsDNA, one strand shown
# T6 sequence: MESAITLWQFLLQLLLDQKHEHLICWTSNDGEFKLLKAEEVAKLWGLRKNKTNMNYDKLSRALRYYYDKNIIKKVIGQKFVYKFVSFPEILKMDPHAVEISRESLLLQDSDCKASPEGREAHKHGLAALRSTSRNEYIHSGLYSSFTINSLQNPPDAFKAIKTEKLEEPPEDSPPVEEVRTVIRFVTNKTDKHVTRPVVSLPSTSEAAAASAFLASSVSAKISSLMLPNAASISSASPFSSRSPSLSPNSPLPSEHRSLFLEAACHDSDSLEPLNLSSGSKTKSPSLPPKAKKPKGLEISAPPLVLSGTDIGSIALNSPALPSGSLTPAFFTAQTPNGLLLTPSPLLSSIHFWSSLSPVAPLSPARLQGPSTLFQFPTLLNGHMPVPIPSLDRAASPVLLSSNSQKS
# Summary of the method: as §1
# FEV = target: T7, FEV (Homo sapiens, UniProt Q99581 1-238); settings: protein: recombinant; tags: N-terminal GST; dsDNA, one strand shown
# T7 sequence: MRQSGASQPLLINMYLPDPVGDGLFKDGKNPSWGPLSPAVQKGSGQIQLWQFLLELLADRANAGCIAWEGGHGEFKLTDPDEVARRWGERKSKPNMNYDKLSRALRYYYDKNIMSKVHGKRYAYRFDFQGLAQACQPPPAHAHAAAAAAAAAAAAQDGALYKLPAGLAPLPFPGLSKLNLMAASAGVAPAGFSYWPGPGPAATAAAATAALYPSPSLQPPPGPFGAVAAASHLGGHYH
# Summary of the method: as §1
# ETV5 = ETV5 (Homo sapiens, UniProt P41161 1-510); settings: protein: recombinant; tags: N-terminal GST; dsDNA, one strand shown
# ETV5, sequence (P41161 whole entry): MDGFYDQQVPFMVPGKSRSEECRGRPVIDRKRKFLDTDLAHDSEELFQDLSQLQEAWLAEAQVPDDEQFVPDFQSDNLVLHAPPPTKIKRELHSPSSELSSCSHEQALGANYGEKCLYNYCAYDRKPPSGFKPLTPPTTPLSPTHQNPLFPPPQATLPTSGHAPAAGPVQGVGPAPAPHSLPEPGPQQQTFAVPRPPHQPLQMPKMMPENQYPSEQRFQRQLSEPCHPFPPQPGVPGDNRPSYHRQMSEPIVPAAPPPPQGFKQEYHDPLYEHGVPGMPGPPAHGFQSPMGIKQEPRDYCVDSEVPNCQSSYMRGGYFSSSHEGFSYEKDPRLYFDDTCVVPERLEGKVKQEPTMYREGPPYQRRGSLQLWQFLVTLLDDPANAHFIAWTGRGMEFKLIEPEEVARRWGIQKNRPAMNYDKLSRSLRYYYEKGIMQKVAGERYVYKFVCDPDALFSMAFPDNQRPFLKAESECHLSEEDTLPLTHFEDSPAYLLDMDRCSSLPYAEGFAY
# Summary of the method: as §1
# HSF1 = HSF1 (Homo sapiens, UniProt Q00613 1-529); settings: protein: recombinant; tags: N-terminal GST; chain copies: 3; dsDNA, one strand shown
# HSF1, sequence (Q00613 whole entry): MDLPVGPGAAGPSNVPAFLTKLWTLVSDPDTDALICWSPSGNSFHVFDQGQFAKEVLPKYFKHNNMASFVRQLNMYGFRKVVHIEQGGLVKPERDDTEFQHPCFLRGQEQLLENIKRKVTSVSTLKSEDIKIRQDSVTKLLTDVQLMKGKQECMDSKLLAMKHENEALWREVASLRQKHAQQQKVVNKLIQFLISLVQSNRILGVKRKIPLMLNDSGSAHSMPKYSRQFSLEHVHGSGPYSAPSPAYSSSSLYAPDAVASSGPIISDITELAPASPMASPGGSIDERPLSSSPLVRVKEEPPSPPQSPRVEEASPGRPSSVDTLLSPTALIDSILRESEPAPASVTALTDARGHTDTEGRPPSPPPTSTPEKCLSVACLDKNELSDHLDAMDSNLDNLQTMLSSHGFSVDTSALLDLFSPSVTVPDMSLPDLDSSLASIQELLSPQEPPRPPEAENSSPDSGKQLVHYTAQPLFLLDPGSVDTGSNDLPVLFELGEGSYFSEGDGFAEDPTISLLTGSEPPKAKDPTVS
# Summary of the method: as §1
# SPIC = target: T8, SPIC (Homo sapiens, UniProt Q8N5J4 1-248); settings: protein: recombinant; tags: N-terminal GST; dsDNA, one strand shown
# T8 sequence: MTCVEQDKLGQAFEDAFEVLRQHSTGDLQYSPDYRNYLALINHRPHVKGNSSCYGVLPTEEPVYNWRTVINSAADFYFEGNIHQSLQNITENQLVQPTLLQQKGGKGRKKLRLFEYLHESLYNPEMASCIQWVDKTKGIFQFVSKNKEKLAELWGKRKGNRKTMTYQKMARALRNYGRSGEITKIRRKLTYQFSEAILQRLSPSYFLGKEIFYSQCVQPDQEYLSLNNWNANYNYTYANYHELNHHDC
# Summary of the method: as §1
# ELF4 = ELF4 (Homo sapiens, UniProt Q99607 1-663); settings: protein: recombinant; tags: N-terminal GST; dsDNA, one strand shown
# ELF4, sequence (Q99607 whole entry): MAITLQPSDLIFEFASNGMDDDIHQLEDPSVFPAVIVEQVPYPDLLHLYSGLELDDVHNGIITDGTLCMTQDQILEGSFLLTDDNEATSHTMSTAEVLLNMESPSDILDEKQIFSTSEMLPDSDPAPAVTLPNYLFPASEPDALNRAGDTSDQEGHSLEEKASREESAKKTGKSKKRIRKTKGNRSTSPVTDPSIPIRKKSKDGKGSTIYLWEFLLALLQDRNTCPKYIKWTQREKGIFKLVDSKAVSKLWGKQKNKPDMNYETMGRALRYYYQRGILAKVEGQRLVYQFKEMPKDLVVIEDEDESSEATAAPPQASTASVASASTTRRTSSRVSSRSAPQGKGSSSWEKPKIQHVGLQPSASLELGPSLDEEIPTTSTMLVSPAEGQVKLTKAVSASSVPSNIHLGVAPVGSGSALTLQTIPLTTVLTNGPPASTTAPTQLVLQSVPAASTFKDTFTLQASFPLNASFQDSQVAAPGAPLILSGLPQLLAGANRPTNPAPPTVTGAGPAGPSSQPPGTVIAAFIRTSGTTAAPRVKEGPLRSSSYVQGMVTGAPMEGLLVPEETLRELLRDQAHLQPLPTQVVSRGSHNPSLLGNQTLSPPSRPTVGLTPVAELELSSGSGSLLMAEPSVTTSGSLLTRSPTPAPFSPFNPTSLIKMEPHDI
# Summary of the method: as §1
# ELK4 = target: T9, ELK4 (Homo sapiens, UniProt P28324-2 1-405); settings: protein: recombinant; tags: N-terminal GST; dsDNA, one strand shown
# T9 sequence: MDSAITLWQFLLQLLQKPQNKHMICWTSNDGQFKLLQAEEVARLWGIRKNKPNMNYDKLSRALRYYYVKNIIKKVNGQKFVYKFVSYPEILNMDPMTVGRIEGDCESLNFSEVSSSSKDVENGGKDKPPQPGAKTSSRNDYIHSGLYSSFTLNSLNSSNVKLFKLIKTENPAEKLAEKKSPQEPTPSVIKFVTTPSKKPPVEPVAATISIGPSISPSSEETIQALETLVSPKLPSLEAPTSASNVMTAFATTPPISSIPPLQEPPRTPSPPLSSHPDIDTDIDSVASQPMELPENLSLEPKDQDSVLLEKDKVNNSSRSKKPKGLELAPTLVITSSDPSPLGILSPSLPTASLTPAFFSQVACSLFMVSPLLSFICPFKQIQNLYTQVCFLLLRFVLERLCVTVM
# Summary of the method: as §1
# ETV2 = target: T10, ETV2 (Homo sapiens, UniProt O00321 1-342); settings: protein: recombinant; tags: N-terminal GST; dsDNA, one strand shown
# T10 sequence: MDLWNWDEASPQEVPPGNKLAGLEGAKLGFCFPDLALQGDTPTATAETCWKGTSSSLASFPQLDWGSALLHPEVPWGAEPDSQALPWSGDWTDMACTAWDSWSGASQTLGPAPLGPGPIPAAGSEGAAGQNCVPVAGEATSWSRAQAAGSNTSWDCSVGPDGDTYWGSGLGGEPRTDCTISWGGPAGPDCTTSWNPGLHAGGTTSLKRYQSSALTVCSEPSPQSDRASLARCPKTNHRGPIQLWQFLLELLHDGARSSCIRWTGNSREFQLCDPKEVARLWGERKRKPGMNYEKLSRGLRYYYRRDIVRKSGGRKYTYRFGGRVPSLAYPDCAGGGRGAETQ
# Summary of the method: as §1
# ELF3 = target: T11, ELF3 (Homo sapiens, UniProt P78545 1-371); settings: protein: recombinant; tags: N-terminal GST; dsDNA, one strand shown
# T11 sequence: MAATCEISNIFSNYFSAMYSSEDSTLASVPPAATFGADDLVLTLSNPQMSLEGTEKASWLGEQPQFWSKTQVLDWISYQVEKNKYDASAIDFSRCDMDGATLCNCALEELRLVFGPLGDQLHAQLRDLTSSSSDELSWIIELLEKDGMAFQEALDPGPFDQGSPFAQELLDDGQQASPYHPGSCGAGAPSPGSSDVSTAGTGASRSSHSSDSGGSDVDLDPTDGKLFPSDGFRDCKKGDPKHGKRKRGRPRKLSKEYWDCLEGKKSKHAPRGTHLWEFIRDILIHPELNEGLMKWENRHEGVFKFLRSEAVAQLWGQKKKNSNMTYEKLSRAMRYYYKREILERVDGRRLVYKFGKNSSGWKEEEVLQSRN
# Summary of the method: as §1
# CRX = CRX (Homo sapiens, UniProt O43186 1-299); settings: protein: recombinant; tags: N-terminal GST; dsDNA, one strand shown
# CRX, sequence (O43186 whole entry): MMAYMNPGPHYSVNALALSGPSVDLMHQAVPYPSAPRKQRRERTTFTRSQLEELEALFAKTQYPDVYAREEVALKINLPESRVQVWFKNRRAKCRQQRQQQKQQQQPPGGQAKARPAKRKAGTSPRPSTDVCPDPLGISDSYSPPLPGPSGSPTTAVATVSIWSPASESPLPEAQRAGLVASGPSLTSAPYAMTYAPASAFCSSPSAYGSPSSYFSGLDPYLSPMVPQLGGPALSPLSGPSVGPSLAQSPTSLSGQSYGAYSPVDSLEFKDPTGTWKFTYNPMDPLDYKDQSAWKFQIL
# Summary of the method: as §1
# ETV1 = ETV1 (Homo sapiens, UniProt P50549 1-477); settings: protein: recombinant; tags: N-terminal GST; dsDNA, one strand shown
# ETV1, sequence (P50549 whole entry): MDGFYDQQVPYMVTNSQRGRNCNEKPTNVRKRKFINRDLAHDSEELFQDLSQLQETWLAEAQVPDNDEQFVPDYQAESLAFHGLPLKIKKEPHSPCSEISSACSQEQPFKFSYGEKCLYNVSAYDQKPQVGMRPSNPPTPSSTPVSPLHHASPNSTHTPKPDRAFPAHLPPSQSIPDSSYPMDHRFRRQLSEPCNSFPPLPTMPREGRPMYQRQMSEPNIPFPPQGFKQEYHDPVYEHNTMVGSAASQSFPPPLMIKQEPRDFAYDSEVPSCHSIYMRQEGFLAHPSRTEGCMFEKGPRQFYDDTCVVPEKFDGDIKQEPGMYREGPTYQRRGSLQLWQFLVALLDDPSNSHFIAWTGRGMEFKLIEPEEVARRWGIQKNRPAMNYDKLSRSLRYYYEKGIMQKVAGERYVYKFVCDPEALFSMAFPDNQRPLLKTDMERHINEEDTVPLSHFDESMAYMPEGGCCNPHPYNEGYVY
# Summary of the method: as §1
sequence,measurement,setting,value
TCATAT,binding signal,FLI1,"1.21 fold enrichment (6-mer frequency, TF over GST control)"
same,binding signal,ELK1,"1.2 fold enrichment (6-mer frequency, TF over GST control)"
same,binding signal,GABPA,"1.26 fold enrichment (6-mer frequency, TF over GST control)"
same,binding signal,ERG,"1.2 fold enrichment (6-mer frequency, TF over GST control)"
same,binding signal,ELF1,"1.29 fold enrichment (6-mer frequency, TF over GST control)"
same,binding signal,EHF,"1.24 fold enrichment (6-mer frequency, TF over GST control)"
same,binding signal,SPI1,"1.18 fold enrichment (6-mer frequency, TF over GST control)"
same,binding signal,SPIB,"1.4 fold enrichment (6-mer frequency, TF over GST control)"
same,binding signal,ELK3,"1.17 fold enrichment (6-mer frequency, TF over GST control)"
same,binding signal,FEV,"1.24 fold enrichment (6-mer frequency, TF over GST control)"
same,binding signal,ETV5,"1.23 fold enrichment (6-mer frequency, TF over GST control)"
same,binding signal,HSF1,"1.15 fold enrichment (6-mer frequency, TF over GST control)"
same,binding signal,SPIC,"1.13 fold enrichment (6-mer frequency, TF over GST control)"
same,binding signal,ELF4,"1.28 fold enrichment (6-mer frequency, TF over GST control)"
same,binding signal,ELK4,"1.23 fold enrichment (6-mer frequency, TF over GST control)"
same,binding signal,ETV2,"1.29 fold enrichment (6-mer frequency, TF over GST control)"
same,binding signal,ELF3,"1.23 fold enrichment (6-mer frequency, TF over GST control)"
same,binding signal,CRX,"1.22 fold enrichment (6-mer frequency, TF over GST control)"
same,binding signal,ETV1,"1.35 fold enrichment (6-mer frequency, TF over GST control)"
